Experimental data: PubChem BioAssay (Tox21)
Records with an inconclusive call do not appear. The source made the active and inactive calls. Calls follow the shape of the full dose curve.

Assay: qHTS assay to identify small molecule agonists of the endoplasmic reticulum stress response signaling pathway - cell viability counter screen (AID 1159517); also: nearly all actives have a fitted effect of over 50% in size
Conditions: ESRE-bla HeLa viability, CellTiter-Glo luminescence, 5 h; series mostly up to 61 µM
Excerpt: U.S. Tox21 Program National Center for Advancing Translational Sciences [NCATS] NIH Chemical Genomics Center [NCGC] U.S. Environmental Protection Agency [EPA] National Institutes of Environmental Health Sciences [NIEHS] National Toxicology Program [NTP] U.S. Food and Drug Administration [FDA] Tox21 Assay Overview: Endoplasmic Reticulum (ER) plays an important role in cellular signaling, protein folding/maturation, stress response, lipid biosynthesis, calcium storage and release etc. Under stress conditions, proteins in ER misfold or unfold, and leading to the expression of ER stress responsive genes. ER stress has been associated with a variety of pathophysiological conditions such as cancer, inflammation, neurodegenerative diseases, diabetes, ischemic heart disease etc. To identify the compounds that induce ER stress response, an ER stress reporter cell line, CellSensor ESRE-bla HeLa (Life Technologies, Carlsbad, CA) containing a beta-lactamase reporter gene under control of the Endoplasmic reticulum Stress Response Element (ESRE) was used to screen Tox21 10K compound library. The cytotoxicity of the Tox21 compound library against the ESRE-bla HeLa cell line was tested in parallel by measuring cell viability using the CellTiter-Glo assay in the same wells.
Tox21 Assay Protocol Summary: ESRE-bla HeLa cells were dispensed at 1,500 cells/6 uL of assay medium per well into black wall/clear-bottom 1536-well plates using a Multidrop Combi (ThermoFisher Scientific, Waltham, MA) dispenser. After the assay plates were incubated at 37 C and 5% CO2 for an overnight, 23 nL of compounds dissolved in DMSO, positive controls or DMSO only was transferred to the assay plate by a Pintool station (Kalypsys, San Diego, CA). The assay plates were incubated at 37 C and 5% CO2 for 5 hr. One uL of LiveBLAzer B/G FRET substrate (Life Technologies) was added using a FRD (Flying Reagent Dispenser, Aurora Discovery, San Diego, CA) and the plates were incubated at room temperature for 2 hr. Fluorescence intensity (405 nm excitation, 460 nm and 530 nm emissions) was measured using an Envision plate reader (PerkinElmer, Shelton, CT). For cytotoxicity, 4 ul/well of CellTiter-Glo reagent was added into the assay plates using an FRD. After 30 min incubation at room temperature, the luminescence intensity was measured using a ViewLux plate reader (PerkinElmer).
In the case of CCCCCCCCCC/C=C/C#N, the outcome is reported as “inactive”.
With Nc1cccc(S(=O)(=O)O)c1 the outcome was “inactive”.
With CO[Si](C)(C)OC the outcome was “inactive”.
In the case of NC(=O)Cc1cccc(C(=O)c2ccccc2)c1N, the outcome is reported as “inactive”.
In the case of NCCC(O)(P(=O)(O)O)P(=O)(O)O, the outcome is reported as “inactive”.
With CC1(C)C(=O)N(Cl)C(=O)N1Br the outcome was “inactive”.
In the case of CC(C)NC[C@@H](O)COc1cccc2ccccc12, the outcome is reported as “inactive”.
In the case of CCCCCCOc1ccc(N)cc1, the outcome is reported as “inactive”.
With O=[N+]([O-])c1nccn1CO[C@@H](CO)[C@H](O)CO the outcome was “inactive”.
In the case of CCNCCO, the outcome is reported as “inactive”.
With Cc1c(N)cccc1N the outcome was “inactive”.
With CC[C@H]1CC[C@H](NCc2cc3c(cc2OC)[C@H]2C[C@H]2C(=O)N3C)[C@H](c2ccccc2)N1 the outcome was “inactive”.
In the case of OC[C@H]1O[C@@H](O[C@H]2[C@H](O)[C@@H](O)[C@H](O)O[C@@H]2CO)[C@H](O)[C@@H](O)[C@H]1O, the outcome is reported as “inactive”.
With Nc1ccc2ccccc2c1S(=O)(=O)O the outcome was “inactive”.
With CCOc1ccc(OCC)c(Cl)c1 the outcome was “inactive”.
For CC(C)CC(=O)OCc1ccccc1, the outcome was “inactive”.
For C1CSCCS1, the outcome was “inactive”.
For N#CSCC(=O)O, the outcome was “inactive”.
In the case of CCCNC(C)(C)COC(=O)c1ccccc1, the outcome is reported as “inactive”.
With COc1cc(Cl)ccc1Cl the outcome was “inactive”.
In the case of CCCCCCCCCCCCCCCCOP(=O)([O-])OCC[N+](C)(C)C, the outcome is reported as “inactive”.
For CCC1(C)NC(=O)NC1=O (stereo not given), the outcome was “inactive”.
With CCC(=O)c1ccc2c(c1)N(CCCN(C)C)c1ccccc1S2 the outcome was “inactive”.
For CC1(O)CSC(C)(O)CS1 (stereo not given), the outcome was “inactive”.
With CC(C)NCC(O)COc1ccc(CCOCC2CC2)cc1 (stereo not given) the outcome was “inactive”.
In the case of CC(C)c1ccccc1, the outcome is reported as “inactive”.
For COc1ccccc1N1CCN(CCCNc2cc(=O)n(C)c(=O)n2C)CC1, the outcome was “inactive”.
In the case of O=C(CCCl)NCc1ccccc1, the outcome is reported as “inactive”.
With CCC(=O)Nc1ccc(O)cc1 the outcome was “inactive”.
With O=C1CCN(c2ccccc2)N1 the outcome was “inactive”.
In the case of CCCOc1ccc2c(c1)CC[C@@H]1[C@@H]2CC[C@]2(C)C(OC)CC[C@@H]12 (stereo not given in full), the outcome is reported as “inactive”.
For CCOc1ccc(NS(=O)(=O)c2ccc(N)cc2)nn1, the outcome was “inactive”.
For CCN(O)CC, the outcome was “inactive”.
With COC(C)CCO (stereo not given) the outcome was “inactive”.
With CCc1cc(Cl)c(OC)c(C(=O)NC[C@@H]2CCCN2CC)c1O the outcome was “inactive”.
With O=C1CCC(C2CCCCC2)CC1 the outcome was “inactive”.
In the case of O=C(O)CN(CCN(CC(=O)O)CC(=O)O)CCN(CC(=O)O)CC(=O)O, the outcome is reported as “inactive”.
For CC(C)C[C@H](NC(=O)OCC1c2ccccc2-c2ccccc21)C(=O)O, the outcome was “inactive”.
With C/C(=N\O)[C@@H](C)NCC(C)(C)CN[C@H](C)/C(C)=N/O the outcome was “inactive”.
For CC(C)(C)C1CCCCC1=O (stereo not given), the outcome was “inactive”.
